Source: PubChem BioAssay (NCI)
Compounds without any hit were thinned out: in the full panel of roughly 83,000, 20% have a hit.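 Cells were grown in 96-well plates and exposed to the test compound at a single concentration for 48 hours; results are reported as percent growth, with values below 10 considered active.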 Unmarked numbers belong to inactive results. The source made the active and inactive calls.

Legend:
Assay in all cases: NCI-60 one-dose screen, 48 h (100 = growth as untreated, 0 = no growth, -100 = all killed)
Conditions in all cases: 10 µM unless noted
MOLT-4 leukemia = tested on: MOLT-4 leukemia
SR leukemia = tested on: SR leukemia
OVCAR-8 ovarian = tested on: OVCAR-8 ovarian
OVCAR-5 ovarian = tested on: OVCAR-5 ovarian
OVCAR-4 ovarian = tested on: OVCAR-4 ovarian
SK-OV-3 ovarian = tested on: SK-OV-3 ovarian
IGROV1 ovarian = tested on: IGROV1 ovarian
OVCAR-3 ovarian = tested on: OVCAR-3 ovarian
HS 578T breast = tested on: HS 578T breast
NCI/ADR-RES ovarian = tested on: NCI/ADR-RES ovarian
BT-549 breast = tested on: BT-549 breast
MDA-MB-435 melanoma = tested on: MDA-MB-435 melanoma
SW-620 colon = tested on: SW-620 colon
MCF7 breast = tested on: MCF7 breast
HCT-116 colon = tested on: HCT-116 colon
HCC-2998 colon = tested on: HCC-2998 colon
KM12 colon = tested on: KM12 colon
T-47D breast = tested on: T-47D breast
RPMI-8226 leukemia = tested on: RPMI-8226 leukemia

Structure (SMILES)	growth (MOLT-4 leukemia)	growth (SR leukemia)	growth (OVCAR-8 ovarian)	growth (OVCAR-5 ovarian)	growth (OVCAR-4 ovarian)	growth (SK-OV-3 ovarian)	growth (IGROV1 ovarian)	growth (OVCAR-3 ovarian)	growth (HS 578T breast)	growth (NCI/ADR-RES ovarian)	growth (BT-549 breast)	growth (MDA-MB-435 melanoma)	growth (SW-620 colon)	growth (MCF7 breast)	growth (HCT-116 colon)	growth (HCC-2998 colon)	growth (KM12 colon)	growth (T-47D breast)	growth (RPMI-8226 leukemia)
CC(C)(C)C(=O)OCOP(=O)(NCc1ccccc1)C1CCCN(O)C1=O (stereo not drawn)	9.06% (active)	9.38% (active)	14.2%	94.5%	19.9%	59.7%	19.4%	-6.7% (active)	14.7%	13.5%	28%	39.4%	30.1%	19.3%	7% (active)	24.7%	-7.5% (active)	–	–
Cc1cc(NC(=O)NCc2ccc(N3C(N)=NC(N)=NC3(C)C)cc2)ccc1S(=O)(=O)F	42%	4.98% (active)	-4.46% (active)	10.8%	39.2%	64.9%	-51.3% (active)	67.6%	68.6%	112%	42%	32.7%	23.9%	23.2%	23.3%	5.34% (active)	16.2%	59.7%	–
CNC(=O)Oc1ccc(N(C)C)cc1C(C)C	75.3%	123%	105%	99.8%	85.9%	105%	109%	97.7%	94.8%	107%	73.6%	91.7%	116%	91%	95.9%	–	112%	101%	–
CN1CCCCC1C(C)(O)c1ccccc1 (stereo not drawn)	102%	113%	–	94.2%	99.8%	97.8%	99.8%	111%	108%	96.1%	87.4%	99.2%	110%	85.7%	93%	115%	106%	92.2%	114%
Oc1ccc2c3c1OC1[C@@H](O)CC[C@@]4(O)[C@@H](C2)N(CC2CCC2)CC[C@]314 (stereo partly drawn)	97.7%	99.5%	104%	–	98.2%	109%	103%	116%	105%	102%	106%	101%	104%	92.5%	99.2%	–	104%	100%	103%
c1ccc(COc2ccc3[nH]cc(CCN(Cc4ccccc4)Cc4ccccc4)c3c2)cc1	70.7%	69.5%	98.1%	–	95.4%	91.2%	90.7%	96.7%	99.5%	91.4%	103%	102%	90.5%	79.3%	60.3%	99.7%	88%	–	74.9%
COc1cc(/C=C\c2cc(OC)c(OC)c(OC)c2)cc(N/C=C\C(=O)c2cc(OC)c(OC)c(OC)c2)c1OC	28.7%	-5.44% (active)	41.2%	31.8%	–	21.3%	15.6%	9.78% (active)	1.26% (active)	19.5%	43.9%	-37.3% (active)	28.2%	15.1%	17.8%	53.6%	21.8%	-3% (active)	22.8%
C1CCC([PH+](C2CCCCC2)C2CCCCC2[PH+](C2CCCCC2)C2CCCCC2)CC1.[Au].[CH-]1CCCCC1CC1CCCC[N-]1 (stereo not drawn)	0.501% (active)	1.21% (active)	5.9% (active)	-37.2% (active)	–	-70.5% (active)	-29.4% (active)	-86.5% (active)	–	–	-53.6% (active)	-39.2% (active)	-24% (active)	-44.2% (active)	-65.8% (active)	-92.5% (active)	-70.2% (active)	7.94% (active)	-8.82% (active)
Clc1ccc(CSC(Cn2ccnc2)c2ccc(Cl)cc2Cl)cc1 (stereo not drawn)	1.87% (active)	2.95% (active)	14.3%	–	25.9%	71.9%	29.1%	38.8%	63.5%	14.1%	4.34% (active)	31.4%	29.2%	20.9%	7.38% (active)	36.1%	16.1%	29.5%	29.8%
C[CH2][Sn]([Cl])([Cl])[CH2]C.Oc1ccccc1C=NCCN=Cc1ccccc1O	86.1%	103%	100%	104%	–	101%	98.9%	103%	100%	106%	117%	108%	99.7%	131%	112%	–	106%	90%	91.9%
CCn1cnc2c(Nc3cccc(Cl)c3)nc(N[C@@H]3CCCC[C@@H]3N)nc21	-10.9% (active)	-32.7% (active)	–	3.37% (active)	-7.56% (active)	40.1%	5.27% (active)	0.926% (active)	26.9%	11%	61.7%	11.4%	-4.4% (active)	4.02% (active)	0.716% (active)	2.16% (active)	-2.18% (active)	0.53% (active)	-33.2% (active)
O=[N+]([O-])c1cc([N+](=O)[O-])c(Cl)cc1Cl	-21% (active)	-31.3% (active)	-26.8% (active)	-69.1% (active)	-99% (active)	104%	–	-98% (active)	-27.6% (active)	-45.1% (active)	–	-66.5% (active)	-77.1% (active)	-57.9% (active)	-98.8% (active)	38%	-81.1% (active)	-35.3% (active)	-50.2% (active)
Cc1c2cc(Cl)c3ccccc3c2c[n+]2ccccc12	1.48% (active)	-11.7% (active)	-1.69% (active)	77.6%	30.3%	66.6%	19.9%	4.55% (active)	-33.2% (active)	87.2%	-6.2% (active)	64.9%	50.7%	26.4%	48.7%	15.3%	39.7%	-27.4% (active)	–
Cc1ccc(S(=O)(=O)C(Cl)(Cl)Cl)cc1	79.6%	89.4%	96.2%	96.8%	105%	82.5%	99%	110%	96.1%	89.1%	92.1%	97.1%	99.3%	98.6%	87.3%	107%	101%	78.4%	–
CCCCCCCOC(C(=O)OCCN(CC)CC)(c1ccccc1)c1ccccc1	70.3%	–	104%	91.3%	81.6%	104%	68.7%	94.1%	94.5%	97.8%	88.3%	98.2%	77.3%	115%	58%	88.5%	78.4%	86%	72.4%
COc1ccc(C/C(C)=C(\c2ccc(OCCN3CCOCC3)cc2)c2ccc(OC(=O)Cc3ccccc3)cc2)cc1	-14.5% (active)	–	-1.48% (active)	3.16% (active)	4% (active)	0.737% (active)	1.9% (active)	-93.4% (active)	-42.1% (active)	5.39% (active)	-70.4% (active)	-58.9% (active)	-63% (active)	-53.1% (active)	-89.7% (active)	-64.3% (active)	-35.2% (active)	-48.5% (active)	-42.4% (active)
CC1(C)N=C(N)N=C(N)N1c1ccc(OCCCNC(=O)Nc2ccc(S(=O)(=O)F)cc2)c(Cl)c1	33.4%	–	31.5%	48%	54.3%	58.5%	17.9%	27.4%	83.6%	115%	60.9%	31.5%	20.6%	18.4%	14.8%	15.3%	22%	52.4%	24.6%
